Results as given in the OligoGym collection.

Target: COX10
Experiment: pooled miR-30 sensor sort-seq; sequence = guide strand
Details: shRNA
Also: reference of the scale not given here.

Sequence	sensor-assay potency score (higher = more potent)
TTTCTGCTTTGGCTTGACCTGA	-0.722
ATAATCTTGTTCTAAACCCAGC	-0.854
TTGAAATGAGGAAACTGCCAGG	-0.59
TGCAGTGGTACTTACAACCAGA	-1.05

Target: COX19
Experiment: as above
Details: shRNA

Sequence	sensor-assay potency score (higher = more potent)
TTCACCTAAGTGATCCAGCGGG	-0.488
ATGAATTTCTCTTTAAAGCTTT	-0.368
TAAAGCTTTTACATTCACCTAA	0.0153
TAGTCAAGTCTCCAAATCCCAG	-1.71
ATCAATTTTCTCTCCATCCTGC	0.0848
TAAATATTCTTTTGATTCCTTT	-0.553
TATTGTTATGAAGACACTTCAT	0.108
TTTTACATTCACCTAAGTGATC	-1.57
ATTATTGTTATGAAGACACTTC	0.267
ATTGTTATGAAGACACTTCATG	-0.941
TTCCACTAGTCAAGTCTCCAAA	-0.858
TTCTGCACAAAGCATTTTCAAA	-1.5
